# Sampled rows, rich in hits. Any-hit rate of the full collection: about 3.4%.
# FBW7 activator = activators of human E3 ligase FBW7; AlphaScreen FBW7–phospho-cyclin E peptide binding, activator screen; actives 0.13% (n = 650,000); Q969H0; normalized activity (activation), % at 26.1 µM; in the data active = normalized activity above about 1.9%;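 also: purified mutant Fbw7 with reduced substrate affinity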
# MITF inh = blocks human microphthalmia-associated transcription factor. O75030. AlphaScreen MITF homodimerization, bead proximity signal. inhibition, % at 2.6 µM. actives 0.91% (n = 650,000). AID 1259374; in the data active = inhibition above about 50%;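 also: 0% = vehicle wells with protein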
# Target sequence (O75030 whole entry, looked up): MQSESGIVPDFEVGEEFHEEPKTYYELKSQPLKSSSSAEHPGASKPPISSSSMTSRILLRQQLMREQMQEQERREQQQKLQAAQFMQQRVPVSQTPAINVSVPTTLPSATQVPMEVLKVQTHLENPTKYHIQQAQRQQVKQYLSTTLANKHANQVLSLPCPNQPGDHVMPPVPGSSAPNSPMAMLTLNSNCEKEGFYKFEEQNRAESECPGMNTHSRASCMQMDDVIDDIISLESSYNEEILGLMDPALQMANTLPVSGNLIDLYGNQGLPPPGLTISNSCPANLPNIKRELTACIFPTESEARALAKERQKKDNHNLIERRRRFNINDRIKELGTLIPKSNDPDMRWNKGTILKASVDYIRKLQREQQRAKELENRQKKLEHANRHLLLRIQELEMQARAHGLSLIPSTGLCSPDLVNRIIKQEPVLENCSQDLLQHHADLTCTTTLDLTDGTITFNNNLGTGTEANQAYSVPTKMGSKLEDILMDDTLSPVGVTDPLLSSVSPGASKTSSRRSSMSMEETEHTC
# GPR151 activ = activators of human GPR151; activation, % at 11.2 µM; PathHunter beta-arrestin GPR151 cells, luminescence; Q8TDV0; actives 1% (n = 650,000); in the data active = activation above about 4.9%;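 also: 0% = median of compound wells and 100% = cells with positive control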
# TEAD-YAP block = TEAD-YAP interaction inhibition. AID 1259422. HEK-TIYL cells, TEAD-Gal4/YAP UAS-luciferase luminescence. actives 1.4% (n = 640,000). inhibition, % at 9.12 µM; in the data active = inhibition above about 32%;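 also: 0% = median of test compound wells and 100% = reference inhibitor wells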
# * hit, by the source's call.
SMILES,FBW7 activator,MITF inh,GPR151 activ,TEAD-YAP block
CN(C)CCNC(=O)c1cc2c(-c3ccc(Cl)cc3)nn(C)c2s1,1,11,-1,68*
CCc1c(C)sc(NC(=O)C2C3C=CC(C3)C2C(=O)O)c1C(=O)OC (centres undefined),0,12,-2,32*
CCOC(=O)c1[nH]c(C)c(C(=O)Nc2ccccc2OC)c1C,1,17,-1,59*
CCCCOc1ccccc1NC(=O)C(F)(OC)C(F)(F)F (centres undefined),1,14,0,36*
CC(C)COC(=O)c1ccc2c(c1)C1C=CCC1C(C(=O)O)N2 (centres undefined),0,29,0,4
CC(=O)c1ccc(N2CCN(CC(=O)Nc3ncc(C)s3)CC2)cc1,0,12,-1,0
CCN1CCN(C(=O)CCCOc2ccccc2)CC1,0,-1,0,43*
CCOc1ccc(C(=O)Nc2cccc(C)n2)cc1,0,9,-9,43*
COc1ccc(C2CC(=O)C3=C(C2)NC(C)=C(C(=O)OC(C)C)C3c2cccc(OC)c2OC)cc1OC (centres undefined),0,0,1,0
CNC(=O)/C(C#N)=C\c1cc(C)n(-c2ccc(N3CCOCC3)cc2)c1C,0,12,-1,32
c1ccc(CN2CCC(Nc3nc(Nc4ccccc4)nc4c3ncn4-c3ccsc3)CC2)cc1,0,8,-1,8
O=C(NCCN1CCCCC1)/C(=C/c1ccco1)NC(=O)c1ccccc1,0,11,-1,8
Nc1ncc(N=Nc2cc(C(=O)O)cc(C(=O)O)c2)s1,0,61*,0,12
N#Cc1cc2cc3c(cc2nc1SCC(=O)NCC1CCCO1)OCCO3 (centres undefined),0,5,1,55*
Cc1oc2cc(O)ccc2c(=O)c1-c1ccc2c(c1)OCCO2,0,10,-1,-13
COc1ccccc1C1C2CN(Cc3ccccc3)CC=C2C(C#N)=C(N)C1(C#N)C#N (centres undefined),1.9*,4,0,7
Cc1nc2sccn2c1CN1CCCC(N(C)CCc2ccccc2)C1 (centres undefined),0,-1,1,43*
O=C(NNC(=O)C1c2ccccc2Oc2ccccc21)Nc1ccc2c(c1)OCO2,0,-10,2,61*
CNc1ccc(Cl)cc1C(=O)c1cc(OC)c(OC)c(OC)c1,0,15,0,54*
Oc1c(C(Nc2cccc(C(F)(F)F)c2)c2ccccn2)ccc2cccnc12 (centres undefined),-1,51*,3,27
Cc1cc(C)c2oc(-c3cccc(NC(=O)COc4cc(C)c(Cl)c(C)c4)c3)nc2c1,0,-16,0,42*
Cn1nc(CC(=O)Nc2ccc3c(c2)OCO3)c2ccccc2c1=O,0,0,0,26
Cc1cc(Cl)ccc1OCC(=O)Nc1ccc(N2CCN(C)CC2)cc1,0,-18,-1,8
CC(C)(C)c1ccc(-c2cn(-c3ccccc3)c3[n+]2CCCS3)cc1,0,4,1,84*
CCOC(=O)C1=C(C)N=c2s/c(=C/c3ccc(N(C)C)o3)c(=O)n2C1c1ccccc1OC(C)C (centres undefined),0,-6,-1,4
SMILES,FBW7 activator,MITF inh,GPR151 activ,TEAD-YAP block
Cc1ccc(C(=O)NC(=S)Nc2ccc(C(=O)O)cc2)cc1,0,-8,0,-33
CCc1nnc(-c2cccc(OCC(=O)Nc3ccccc3)c2)o1,0,7,-1,1
CC(=O)Nc1ccc(Sc2nc3ccccc3s2)c(Cl)c1,0,-8,-1,-2
O=C(c1ccc(Cl)c(NC2=NC3CS(=O)(=O)CC3S2)c1)N1CCCC1 (centres undefined),0,-4,1,-5
O=C(Nc1ccc(Cl)c(C(F)(F)F)c1)c1ccc(NC(=O)C2CCCO2)cc1 (centres undefined),0,13,1,34*
CC(C)(C)CN1CCN(Cc2nc(-c3ccc(F)cc3)cs2)CC1CCO (centres undefined),0,0,-2,44*
CCn1c2cc(C)sc2c2cnn(CC(=O)NC(C)C)c(=O)c21,0,5,-1,-5
CCOC(=O)c1c(NC(=O)CN2CCN(CC)C(=O)C2=O)sc2c1CCCC2,1,11,0,44*
C=CCSC1=C(C#N)C(c2ccc(OCc3ccccc3)cc2)CC(=O)N1 (centres undefined),0,-10,0,33*
Cc1ccccc1OCC(O)CN1CCOCC1 (centres undefined),0,-7,-1,1
Clc1ccc(-c2nnc3n2N=C(c2ccccc2)CS3)cc1,0,6,-1,3
N=C1c2ccccc2CN1CC(=O)c1ccc2c(c1)OCCO2,0,2,-7,77*
COc1cccc(-c2nnc(-c3ccc(N)cc3)o2)c1,0,-4,-1,41*
O=C(O)c1ccc2c(c1)C1C=CCC1C(c1ccccc1)N2 (centres undefined),-1,59*,1,4
CC1CCc2sc(NC(=O)c3cc(Cl)ccc3[N+](=O)[O-])c(C#N)c2C1 (centres undefined),0,9,-1,51*
CCCN(CCC)C(=O)c1c(NC(=O)c2cccs2)sc2c1CCC(C)C2 (centres undefined),1,19,1,1
COC(=O)CSC1=C(C#N)C(c2ccc(C)s2)CC(=O)N1 (centres undefined),0,10,-1,7
CCOc1ccc(Nc2c(C(=O)N3CCOCC3)cnc3ccccc23)cc1,0,-4,0,42*
O=C(O)CC1c2ccccc2CCN1S(=O)(=O)c1ccccc1 (centres undefined),0,-1,1,11
COc1cc(C=O)ccc1OCCc1ccccc1,0,6,-9,33*
N#Cc1cccc(Cn2c(-c3nonc3N)nc3ccccc32)c1,0,15,-1,48*
Cc1cccc(C)c1NC(=O)C1c2cccc[n+]2CC(=O)N1CCO (centres undefined),0,-11,1,-1
Cc1ccc(Cl)cc1NC(=O)CN1C(=O)c2cccc([N+](=O)[O-])c2C1=O,0,14,0,14
CCC(C)NS(=O)(=O)c1ccc2c(c1)SCCN2C(C)=O (centres undefined),0,6,0,-2
O=C(COC(=O)c1ccc2ccccc2n1)c1ccccc1,0,-1,0,1
SMILES,FBW7 activator,MITF inh,GPR151 activ,TEAD-YAP block
Oc1ccc(/C=N/N/C(=N/c2ccccn2)c2ccccn2)c(O)c1,-2,45,-4,59*
Cc1cc(C)c2c(N)c(C(=O)NC(C)c3ccccc3)sc2n1 (centres undefined),2.3*,16,1,-14
O=C(N/N=C/c1ccccc1)C(=Cc1ccc([N+](=O)[O-])cc1)C(=O)N/N=C/c1ccccc1,0,-6,0,-2
COC(=O)C1=C(C)N(c2ccc(Cl)c(Cl)c2)C(=O)C1,0,-14,1,36*
CN1CCN(c2cc(-c3ccncc3)nc(-c3cccnc3)n2)CC1,0,0,3,61*
COCCN1C(=O)c2ccccc2C(C(=O)NC2CCCCC2)C1c1ccc(F)cc1 (centres undefined),0,7,2,7
Cc1ccc(S(=O)(=O)NCc2ccncc2)cc1C,0,4,2,41*
c1cncc(-c2nc3c4ccccc4nc(N4CCC(N5CCCCC5)CC4)n3n2)c1,0,1,0,46*
CCOc1ccc(C(=O)CSCCC(=O)O)cc1,0,7,0,35*
Cc1cccn2cc(-c3ccc(NC(=O)C(C)(C)C)cc3)nc12,0,-13,-4,64*
O=C(N/N=C/c1cccc(Cl)c1)c1cccs1,0,12,-2,-53
